Source: PubChem BioAssay
The list is not random: actives were taken first. Their share in the collection is about 1.1%.
FXIIa mix inh = human factor XIIa inhibitors, primary screen, biochemical, pooled compound mixtures, fluorogenic substrate. 62,000 compounds, 0.2% hits. Coagulation factor XII (Homo sapiens), P00748. inhibition, % at 5 µM. purified FXIIa;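 note: 0% = enzyme without compound and 100% = no enzyme blank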
BAP1 inh = inhibitors of BAP1 deubiquitinase, primary screen, biochemical, Ub-AMC fluorescence, kinetic; Ubiquitin carboxyl-terminal hydrolase BAP1 (Homo sapiens), Q92560; recombinant BAP1, Ub-AMC hydrolysis fluorescence kinetic; stronger effect = lower value; calls only at 20 µM; 72,000 compounds, 0.48% hits; AID 436, 2006;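 active = activity remaining at or below 50% of control, provided the compound also passes the data quality filters; inactive = the rest, including low values that fail the filters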;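 note: 100% = DMSO wells rate and 0% = substrate alone blank rate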
CatG inh = human cathepsin G inhibitors, primary screen, biochemical, pooled compound mixtures, AMC fluorescence | P08311 | inhibition, % at 5 µM (by protocol) | 62,000 compounds, 0.2% hits | purified enzyme, AMC-tetrapeptide fluorescence | AID 581, 2007;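 active = inhibition above 20% in each of the two mixture wells holding the compound; inactive = inhibition of 20% or less in either well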;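 note: 0% = enzyme control without mixture and 100% = blank lacking enzyme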
Target sequence (P08311 21-244 limits assumed): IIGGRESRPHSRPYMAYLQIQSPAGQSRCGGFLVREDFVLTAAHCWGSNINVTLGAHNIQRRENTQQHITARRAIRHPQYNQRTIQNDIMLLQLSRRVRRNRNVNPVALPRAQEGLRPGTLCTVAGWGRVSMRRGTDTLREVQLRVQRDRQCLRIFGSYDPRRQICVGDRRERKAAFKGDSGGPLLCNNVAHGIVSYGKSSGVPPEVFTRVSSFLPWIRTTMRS
FXIa mix inh = FXIa protease inhibitors in compound pools, primary screen, biochemical, 10-compound mixtures; Coagulation factor XI (Homo sapiens), P03951; purified FXIa, fluorogenic substrate, pooled mixtures; inhibition, % at 5 µM; 62,000 compounds, 0.19% hits; AID 680, 2007;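 note: each value is inhibition by a whole ten-compound pool holding the compound; 0% = enzyme with no mixture and 100% = wells lacking enzyme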
HePTP inhibitor = inhibitors of human HePTP phosphatase, primary screen, biochemical, absorbance, leukemia target. Tyrosine-protein phosphatase non-receptor type 7 (Homo sapiens), P35236. 110,000 compounds, 0.64% hits. AID 521, 2006. inhibition, % at 20 µM. recombinant HePTP phosphatase activity, OD absorbance; in the data active = inhibition above about 50%;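 note: plate controls were vehicle for no effect and reference inhibitor for full effect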
Target sequence (P35236 whole entry, looked up): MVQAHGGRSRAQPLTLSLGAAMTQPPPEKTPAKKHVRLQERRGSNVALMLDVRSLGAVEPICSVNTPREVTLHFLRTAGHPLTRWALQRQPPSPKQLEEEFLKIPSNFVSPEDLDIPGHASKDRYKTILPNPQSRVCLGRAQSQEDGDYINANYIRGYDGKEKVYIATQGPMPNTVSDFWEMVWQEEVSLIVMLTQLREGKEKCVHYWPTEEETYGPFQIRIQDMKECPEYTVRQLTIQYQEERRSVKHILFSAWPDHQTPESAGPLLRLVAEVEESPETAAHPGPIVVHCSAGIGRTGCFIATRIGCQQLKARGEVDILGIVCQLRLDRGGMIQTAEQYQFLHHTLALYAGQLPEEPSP
C1s block = complement C1s protease inhibitors, primary screen, biochemical, 10-compound mixtures | Complement C1s subcomponent (Homo sapiens), P09871 | 62,000 compounds, 0.16% hits | AID 538, 2006 | mean inhibition % of two 10-compound mixtures (stronger effect = higher value), % at 5 µM (by protocol) | purified C1s, fluorogenic AMC substrate, pooled mixtures;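 active = inhibition above 20% in each of the two 10-compound mixture wells holding the compound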;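 note: 0% = enzyme wells lacking compound mixture and 100% = no-enzyme blank wells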
* hit, by the source's call; i = inactive; / = no result given; + = active, no number. Cut-off read from the data, not from the text of the source, unless noted: active = inhibition above about 20% (passing the limit was not always enough); inactive = the rest.

SMILES | FXIIa mix inh | BAP1 inh | CatG inh | FXIa mix inh | HePTP inhibitor | C1s block
Cc1ccc2oc(-c3ccc(NC(=O)c4ccc(Br)o4)c(C)c3)nc2c1 | / | / | / | / | 10.9 | /
Cc1onc(-c2ccccc2)c1C(=O)NCC(C)C | / | / | / | / | 103.3* | /
Cc1ccc(C=C2C(=O)NC(=S)N(c3ccccc3Cl)C2=O)o1 | / | / | / | / | 65.1* | /
COc1ccc(C(=O)n2nc(-c3ccccc3)nc2N)cc1OC | 7.8 | i | 43.6* | 12.7 | 5.9 | -7.2
CCOc1cc(/C=C2\N=C(c3ccccc3)OC2=O)ccc1OCc1c(C)no[n+]1[O-] | / | / | / | / | 66.0* | /
O=c1c2c(-c3ccccc3)csc2ncn1/N=C/c1ccccn1 | / | / | / | / | 1.3 | /
COc1c(Cl)ccc(Cl)c1C(=O)Nc1ccc(C)cc1 | / | / | / | / | 104.5* | /
N#Cc1ccc2c(c1)nc1c3cccc4cccc(c(=O)n21)c43 | / | / | / | / | 64.8* | /
COc1ccc(NC(=O)c2cccc(F)c2)cc1 | / | / | / | / | -5.2 | /
COc1ccc(C(=O)N2CCN(C(=O)c3ccc(-c4ccccc4)cc3)CC2)cc1OC | / | / | / | / | 4.0 | /
CC(=O)NC(=O)c1ccccc1OCC(=O)c1ccc(Br)cc1 | / | / | / | / | 54.9* | /
CC(C)c1ccc(N2C(=O)NC(=O)/C(=C/c3ccc([N+](=O)[O-])o3)C2=O)cc1 | / | / | / | / | 88.4* | /
CCC1CCc2c(sc(NC(=O)c3ccc(Br)o3)c2C(=O)OC)C1 (stereo not drawn) | / | / | / | / | 103.7* | /
O=C(Nc1ccc2oc(-c3cccc(Cl)c3Cl)nc2c1)c1ccco1 | / | / | / | / | 101.0* | /
Cn1c(=O)oc2cc(S(=O)(=O)Nc3ccc4c(c3)OCO4)ccc21 | 45.1* | i | 6.4 | 6.8 | 1.3 | 14.8
O=c1oc(-c2ccccc2)nc2sc3c(c12)CCCC3 | / | / | / | / | -6.9 | /
CN1C(=O)NC(=O)/C(=C\c2cc(Cl)c(OCc3ccc(F)cc3)c(Cl)c2)C1=O | / | / | / | / | 4.8 | /
COc1cc(-c2nnc(SCC(=O)c3cc(C)n(CC4CCCO4)c3C)o2)cc(OC)c1OC (stereo not drawn) | 2.9 | i | 19.2 | 12.3 | 12.7 | 22.4*
CCOc1ccc(C(=O)Nc2ccc(NC(=O)c3ccco3)c(OC)c2)cc1[N+](=O)[O-] | / | / | / | / | 103.6* | /
CC1(C)Cc2c(sc3ncnc(NCc4ccccc4)c23)CO1 | / | / | / | / | 105.1* | /
O=C1NN(c2ccccc2)C(=O)/C1=C/c1ccc(-c2ccccc2[N+](=O)[O-])o1 | / | / | / | / | 23.1 | /
Cc1cccc(/C=C2\C(=O)NC(=O)N(c3ccc(Br)c(C)c3)C2=O)c1 | / | / | / | / | 3.3 | /
CCOc1ccc(C(=O)Nc2ccc3oc(-c4cccc(Cl)c4Cl)nc3c2)cc1[N+](=O)[O-] | / | / | / | / | 8.2 | /
O=C(CCCCCN1C(=O)CCC1=O)Nc1ccc2c(c1)OCO2 | 22.8* | i | 8.0 | 5.5 | 4.9 | 20.8
CC(C1CC1)N(Cc1ccccc1)C(=O)c1ccc(F)cc1 (stereo not drawn) | / | / | / | / | -11.8 | /
SMILES | FXIIa mix inh | BAP1 inh | CatG inh | FXIa mix inh | HePTP inhibitor | C1s block
CC(C)CC(=O)Nc1cccc(Cl)c1Cl | / | / | / | / | 8.1 | /
CCCc1cc(=O)[nH]c(Nc2ccc(N3CCCCC3)cc2)n1 | 7.2 | i | 2.5 | 1.0 | 4.0 | -8.6
COCCCNS(=O)(=O)c1ccc(OC)cc1 | / | / | / | / | 97.6* | /
CCC1CCc2c(sc(NC(=O)Cc3ccccc3)c2C(=O)OC)C1 (stereo not drawn) | / | / | / | / | -0.5 | /
O=C(C1CCC(CNS(=O)(=O)c2cccs2)CC1)N1CCCCC1 (stereo not drawn) | -14.5 | i | 8.6 | -2.2 | 3.0 | -1.5
O=C1NC(=O)N(c2ccc(Cl)cc2)C(=O)/C1=C/c1ccc(I)o1 | / | / | / | / | 96.1* | /
S=C(S)N(CCN(Cc1cccs1)C(=S)S)Cc1cccs1 | / | / | / | / | 67.2* | /
CCOC(=O)C(C)On1c(SC(C)C(=O)OCC)nc2ccccc2c1=O (stereo not drawn) | 48.9* | i | 1.2 | 11.6 | 13.8 | -6.8
O=C(Nc1ccc2oc(-c3ccccc3)nc2c1)c1ccc(-c2ccc([N+](=O)[O-])cc2)o1 | / | / | / | / | 100.7* | /
CC(C)Oc1ccc(C(=O)Nc2nc3ccccc3s2)cc1 | / | / | / | / | 96.3* | /
Fc1c(F)c(C(F)(F)F)c(F)c(F)c1Oc1cccc2cccnc12 | / | / | / | / | -5.1 | /
S=c1oc(-c2ccncc2)nn1CN1CCOCC1 | / | / | / | / | 6.7 | /
COc1ccc(NC2=C(Cl)C(=O)N(c3ccc(Br)cc3)C2=O)c(OC)c1 | / | / | / | / | -2.9 | /
CC1=NN(c2ccc(Cl)c(Cl)c2)C(=O)/C1=C/c1ccc2c(c1)OCO2 | / | / | / | / | 9.2 | /
CCOc1ccc(N=C2c3ccc([N+](=O)[O-])cc3C(=O)C2C(C)=O)cc1 (stereo not drawn) | / | / | / | / | -4.7 | /
Cc1c(N=Cc2ccc3c4c(cccc24)CC3)c(=O)n(-c2ccccc2)n1C | / | / | / | / | -1.4 | /
COc1cc2ccccc2cc1C(=O)Nc1ccc(S(=O)(=O)Nc2nc(C)cc(C)n2)cc1 | / | / | / | / | 7.9 | /
CCCCCCCCCCCCC/C=C/C(O)C(N)CO (stereo not drawn) | / | + | / | / | / | /
O=C(O)COCc1nc2ccccc2[nH]1 | -10.8 | i | 13.9 | 9.6 | 3.9 | 21.9*
Cc1c(Cl)cccc1N=C1NC(=O)/C(=C/c2ccc(-c3ccccc3C(=O)O)o2)S1 | / | / | / | / | 98.2* | /
O=C(C1CCC(CNS(=O)(=O)c2cccc3cccnc23)CC1)N1CCCC1 (stereo not drawn) | 22.2* | i | -1.6 | 1.3 | 8.1 | -32.0
CCc1c(C)sc(NC(=O)CCc2ccc(OC)cc2)c1C(=O)OC | / | / | / | / | 103.7* | /
Cc1ccc(/C=C2\C(=O)NC(=S)N(c3ccc(Br)cc3C)C2=O)o1 | / | / | / | / | 87.3* | /
CCOC(=O)c1ccc(N2NC(=O)/C(=C/C=C/c3cccc([N+](=O)[O-])c3)C2=O)cc1 | / | / | / | / | 47.3 | /
Nc1cc(N)nc(SCCOc2ccccc2)n1 | 7.5 | i | -12.9 | -10.5 | 4.7 | -73.8
SMILES | FXIIa mix inh | BAP1 inh | CatG inh | FXIa mix inh | HePTP inhibitor | C1s block
Brc1ccccc1OCc1nc2ccccc2[nH]1 | / | i | / | / | / | /
Cc1ccccc1N(CC(=O)Nc1ccc([N+](=O)[O-])cc1)S(C)(=O)=O | / | / | / | / | -4.3 | /
Cc1ccc2oc(-c3ccc(NC(=O)c4ccc(-c5ccc(Cl)cc5)o4)cc3O)nc2c1 | / | / | / | / | 93.7* | /
O=C(O)CCC(=O)Nc1sc2c(c1C(=O)Nc1cccc3ccccc13)CCCC2 | / | / | / | / | -22.3 | /
O=C(O)c1cc(-c2ccco2)nc2ccccc12 | 3.7 | i | -0.3 | -3.0 | 8.7 | -34.2
CCC(Oc1ccccc1)C(=O)N1CCN(c2ccc(Cl)cc2)CC1 (stereo not drawn) | / | / | / | / | 6.2 | /
CCCn1c2c(c(O)c(C(=O)Nc3ccc(C)cn3)c1=O)CCCC2 | 3.2 | i | 16.3 | 4.1 | 5.7 | 9.0
O=C1NC(=S)N(c2ccccc2F)C(=O)/C1=C/c1ccc(I)o1 | / | / | / | / | 103.5* | /
O=C(O)c1cccc(N2C(=O)CC(Nc3ccc(N4CCOCC4)cc3)C2=O)c1 (stereo not drawn) | / | / | / | / | 60.8* | /
Cc1c(Cl)cccc1N=C1NC(=O)/C(=C/c2cccc(O)c2)S1 | / | / | / | / | 6.3 | /
O=C(CN1C(=O)c2ccc([N+](=O)[O-])cc2C1=O)NN1C(=O)c2ccccc2C1=O | / | / | / | / | 4.7 | /
COc1ccc(/C(C)=N\OCc2nc3c4c5c(sc4ncn3n2)C(C)(C)NC(C)(C)C5)cc1OC | / | / | / | / | 7.7 | /
